Luc counter – Kinase-Glo luciferase inhibition (counter-screen). Q27757. Kinase-Glo luciferase, ATP luminescence, 8 min. Potency, µM (top dose mostly 38.3 µM), without a hit: top-dose activity change, negative = inhibition, most hits filed as inhibitors. 200,000 compounds, 0.28% hits. AID 1379; also: % is scaled to controls: 0 for no effect and ±100 for the full control effect; nearly all actives have a fitted effect of over 60% in size
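Inhibition of Kinase-Glo luciferase light generation was assessed at 10 uM ATP in pH 7.2 imidazole buffer, with luminescence measured after eight minutes at ambient temperature.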
Rab9 prom act – activates the Rab9 promoter; Huh7 Rab9 promoter-luciferase reporter, luminescence, 24 h; Potency, µM (top dose mostly 9.22 µM), inactives show top-dose activation, negative = inhibition, usual class: activators; 320,000 compounds, 2.8% hits; AID 485297; also: % of control where 0% means no effect; nearly all actives have a fitted effect of over 60% in size
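Huh7 cells stably carrying a Rab9 promoter-luciferase reporter, 1500 cells per well in OP-MEM I with 10% FBS, treated with compound 24 hours at 37C. Luciferase activity read by luminescence after 10 minutes with Amplite reagent.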
FLuc counter – counter-screen for miR-21 project: firefly luciferase inhibitors or activators. P08659. purified FLuc, Km substrates, luminescence inhibition. Potency, µM (top dose mostly 57.5 µM), inactives show top-dose activity change, negative = inhibition, most hits filed as inhibitors. 360,000 compounds, 6.9% hits. AID 588342;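 also: plate controls were vehicle for no effect and reference inhibitor for full effect; nearly all actives have a fitted effect of over 55% in size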
Target sequence (P08659 whole entry, looked up): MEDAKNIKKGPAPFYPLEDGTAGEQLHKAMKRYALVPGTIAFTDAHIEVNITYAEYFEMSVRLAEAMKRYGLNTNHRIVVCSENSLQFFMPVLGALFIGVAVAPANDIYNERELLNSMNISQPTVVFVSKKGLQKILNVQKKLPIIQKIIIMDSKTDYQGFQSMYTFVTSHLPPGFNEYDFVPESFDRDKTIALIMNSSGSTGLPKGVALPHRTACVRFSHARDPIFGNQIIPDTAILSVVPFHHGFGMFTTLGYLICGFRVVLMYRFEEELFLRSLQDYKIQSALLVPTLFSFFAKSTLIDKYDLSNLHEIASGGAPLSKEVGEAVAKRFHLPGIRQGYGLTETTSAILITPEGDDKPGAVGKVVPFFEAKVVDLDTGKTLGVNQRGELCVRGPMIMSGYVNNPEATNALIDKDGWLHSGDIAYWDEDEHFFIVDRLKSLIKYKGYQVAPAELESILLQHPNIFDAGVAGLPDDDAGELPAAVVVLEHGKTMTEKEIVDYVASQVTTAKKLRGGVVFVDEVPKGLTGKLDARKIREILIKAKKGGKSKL
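Purified P. pyralis luciferase, 10 nM final, with Km-level 10 uM D-luciferin and 10 uM ATP in 50 mM Tris acetate pH 7.5, 10 mM Mg acetate, 0.01% Tween-20, 0.05% BSA; 6-point qHTS titration about 60 µM downward; luminescence read.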
NPC1 promoter act – NPC1 promoter activation; Huh7 NPC1 promoter luciferase reporter, 24 h; Potency, µM (top dose mostly 9.22 µM), inactives show at the top dose activation, hits mostly activators; 320,000 compounds, 2.4% hits; AID 485313; also: % of control where 0% means no effect; nearly all actives have a fitted effect of over 60% in size
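Huh7 cells stably carrying NPC1 promoter–luciferase, plated in Opti-MEM with 10% FBS for 2 h, were exposed to compound in DMSO for 24 h at 37 °C; luciferase reagent was added for 10 min and luminescence read.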
SMN2 splice enh – increases expression of the SMN2 splice variant; Potency, µM (top dose mostly 46.1 µM), inactives show at the highest dose activity change, positive = activation, most hits filed as activators; HEK293 SMN2-luciferase splicing reporter, luminescence, 30-36 h; 210,000 compounds, 2.8% hits; AID 1458; also: % of control where 0% means no effect; nearly all actives have a fitted effect of over 55% in size
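HEK293 cells carry an SMN2 […]–luciferase reporter in which exon 7 inclusion puts luciferase in frame. Cells were plated 10-12 h before compound addition, then incubated 30-36 h at 37C. ONE-Glo luminescence was read; sodium butyrate at 4.5 mM final served as control.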
ELG1 genotox – inducers of genotoxicity in HEK293T ELG1-luciferase cells; HEK293T ELG1-luciferase reporter, luminescence, 16 h; 330,000 compounds, 1.3% hits; Potency, µM (doses to about 46 µM), for the others: at the top dose activity change, positive = activation, usual class: activators; also: % of control where 0% means no effect; nearly all actives have a fitted effect of over 60% in size
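Luminescence read-out: rising ELG1-luciferase signal, reflecting elevated ELG1 protein under genetic stress, flags genotoxic compounds. Cells were treated for 16 hr at 37 °C before ONE-Glo detection.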
* marks the source's active call; other numbers are inactive results; u = inconclusive; x = not tested or not shown; [ ] = dose if it differs, or a comment. In the library only some 7.4% were active in any assay of this set; here they are far more common. Calls follow the shape of the dose curve; as a rule, active = well fitted curve in the direction sought with a large enough effect; inconclusive = small, poorly fitted or top-dose-only effect, or another doubt; inactive = no such curve, though single readings can be large; an effect the other way counts as inactive or inconclusive. Potency is read from the fitted curve at half-maximal effect.

SMILES	Luc counter	Rab9 prom act	FLuc counter	NPC1 promoter act	SMN2 splice enh	ELG1 genotox
Cc1ccc2c(c1)nc(SCC(O)c1ccc(Br)cc1)n2C (stereo unspecified)	x	x	-14.6%	x	3.7%	x
CCc1ccc(NC(=O)CSc2c(C)cnc3c2c(=O)n(C)c(=O)n3C)cc1	x	x	-1.0%	x	x	x
COc1ccc(N=Nc2nc3ccc(Br)cc3n2C)cc1	u	2.51µM*	0.379µM*	2.82µM*	u	13.1%
COc1ccc(C2=NS(=O)(=O)N(C)C(C(=O)Nc3ccc(C)cc3)=C2)cc1	x	1.4%	-15.8%	-0.2%	x	-0.6%
COc1cccc(NC(=O)C(=S)NC2CCCCC2)c1	-20.1%	0.794µM*	2.39µM*	2µM*	3.55µM*	u
Cc1cc(Nc2ccc(Cl)cc2)n2cnnc2n1	x	x	-6.5%	x	2.5%	x
Oc1ccccc1/C=N/Nc1nc2ccccc2o1	x	-17.1%	1.9µM*	-14.9%	x	9.2µM*
Cc1ccc(C(=O)CN2C(=O)NC3(CCCCCC3)C2=O)c(C)c1	x	u	u	3.98µM*	x	16.4µM*
O=C(NCCSc1c[nH]c2ccccc12)c1ccc(Cl)cc1	x	x	-14.0%	x	-17.2%	x
CC(=O)C(Sc1nc(-c2ccccc2Cl)nc2c1c(=O)n(C)c(=O)n2C)C(=O)N(C)C (stereo unspecified)	x	x	0.9%	x	x	x
Cc1c(C(=O)Nc2ccccn2)oc2c(Cl)cccc12	x	12.7%	u	5.0%	x	5.17µM*
COc1ccc(C(=O)Nc2nc3c(s2)Cc2cc(OC)ccc2-3)cc1	-3.6%	4.7%	u	-1.5%	-37.6%	-8.3%
O=C(CN1C(=O)/C(=C\C=C\c2ccccc2)SC1=S)Nc1ccc(F)cc1	-1.9%	1.3%	-5.8%	0.1%	4.47µM*	3.9%
CCN(CC)c1ccc(NS(=O)(=O)c2cc3[nH]c(=O)c(=O)[nH]c3cc2C)c(C)c1	x	x	-4.5%	x	x	x
CCc1nnc(NC(=O)C2CCCN(S(=O)(=O)c3ccc(OC)cc3)C2)s1 (stereo unspecified)	0.1%	14.9%	19µM*	3.1%	x	12.3%
CCOC(=O)N1CCN(C(=O)Cn2nc(C)n3nc(-c4ccc(CC)cc4)cc3c2=O)CC1	x	5.8%	4.78µM*	5.6%	x	14.1%
CCC(CC)C(=O)N1CCc2cc(OC)c(OC)cc2C1COc1ccc2c(C)cc(=O)oc2c1 (stereo unspecified)	x	x	2.6%	x	8.4%	x
Cc1ccc(NC(=O)c2c(C)oc3nc(C)nc(N4CCCC4)c23)c(C)c1	x	x	2.0%	x	x	x
COc1ccc(/C=N/Nc2nc(N3CCCC3)nc(N3CCCC3)n2)c(OC)c1OC	-0.6%	3.3%	-4.2%	-1.7%	-2.7%	-2.8%
Cn1c(-c2ccccc2)c(/C=N/NC(=O)c2ccc(O)cc2)c2ccccc21	x	u	0.953µM*	u	x	u
COCCNC(=O)/C(C#N)=C/c1cc(C)n(C2CCCCC2)c1C	-2.3%	0.794µM*	3.01µM*	1.78µM*	6.31µM*	1.3%
CCCCc1nc2ccccc2n2c(-c3ccc(OC)cc3)c3c(=O)n(C)c(=O)n(C)c3c12	x	x	-1.6%	x	7.9%	x
CCOc1cccc(C=Nc2cc(C)cc(C)c2O)c1O	-3.1%	9.3%	26.9µM*	3.0%	14.5%	3.0%
CCc1ccc(OCC(=O)N/N=C(\C)c2ccc(OC(F)F)cc2)cc1	-4.3%	-4.8%	u	-1.7%	7.2%	0.1%
O=C(Nc1ccc(F)c(Cl)c1)c1cc(S(=O)(=O)N2CCCc3ccccc32)ccc1F	x	x	12µM*	x	x	x
SMILES	Luc counter	Rab9 prom act	FLuc counter	NPC1 promoter act	SMN2 splice enh	ELG1 genotox
CCc1ccc(NC(=O)CN2C(=O)C3CCCN3c3ccc(S(=O)(=O)N(CC)CC)cc32)cc1 (stereo unspecified)	x	x	-15.0%	x	x	x
CCN1C(=O)c2ccc(C(=O)Nc3ccc4c(c3)OCO4)cc2C1=O	x	16.0%	2.69µM*	29.7%	x	u
Cc1cccc(/C=C(\C(=O)C(=O)O)c2ccc3ccccc3n2)c1	-0.2%	2.24µM*	u	2.24µM*	22.4µM*	14.6µM*
Cc1nc2cc(NC(=O)c3ccc([N+](=O)[O-])s3)ccc2s1	x	u	3.79µM*	19.4%	x	u
Cc1ccccc1OCCNC(=O)c1ccc2ccccc2n1	-1.0%	3.16µM*	4.78µM*	u	22.4µM*	20.6µM*
Cc1ccc(S(=O)(=O)CC(=O)Nc2sc3c(c2C#N)CCCC3)cc1	x	x	-16.1%	x	x	x
Cc1ccc(/C=c2/sc3nnc(-c4ccccc4Cl)n3c2=O)o1	-2.6%	0.2%	15.1µM*	1.0%	12.8%	-2.6%
CNc1ncnc2sc(-c3ccccc3)cc12	x	3.6%	u	1.7%	x	12.2%
c1ccc(CSc2nc3ncncc3[nH]2)cc1	x	20.2%	16.9µM*	7.9%	x	3.7%
COc1ccc(C(=O)Nc2ccc(C(=O)N3CCCCC3)cc2)cc1OC	x	18.9%	23.9µM*	15.8%	x	14.1%
N#Cc1nc(-c2ccco2)oc1NCc1ccco1	-0.8%	1.8%	-1.9%	-1.3%	-6.0%	4.1%
COc1ccccc1NC(=O)CN(C)S(=O)(=O)c1ccc2c(c1)c(=O)n(C)c(=O)n2C	x	x	-0.4%	x	-2.6%	x
COc1ccc(N=Cc2sc(O)c3ccccc23)cc1	-8.1%	1.58µM*	3.79µM*	u	2.82µM*	15.9%
CC(=O)Nc1nc2ccc(C(=O)NC3CCCCC3)cc2s1	-1.0%	2.2%	-17.2%	-1.2%	-3.1%	0.2%
O=c1ccn([C@@H]2O[C@H](COP(=O)(O)O)[C@@H](O)[C@H]2O)c(=O)[nH]1	x	x	x	x	-4.1%	x
COCC(C)NC(=O)c1cc(-c2ccc(O)cc2)on1 (stereo unspecified)	-7.0%	25.3%	-19.7%	26.6%	8.7%	u
CCc1ccc(OCC(=O)N/N=C(\C)c2ccc(-n3ccnc3)cc2)cc1	x	17.9%	1.35µM*	14.6%	x	8.6%
O=C(NC1=NCCS1)c1cccc(OC(F)F)c1	-2.8%	1.26µM*	12µM*	2.24µM*	11.2µM*	5.8µM*
Cc1cccc(C)c1NC(=O)c1nc(SC(C)C)ncc1Cl	x	x	-10.3%	x	-6.7%	x

High-throughput results (PubChem)
